# Assay outcomes from PubChem.
# FBA Mtb inh – Mtb FBA enzyme inhibitors, primary screen, biochemical, fluorescence, strain H37Rv; purified M. tuberculosis FBA, fluorescence read-out; AID 588726, 2011; inhibition, % at 1 µM; 360,000 tested, 2.3% active; Fructose-bisphosphate aldolase (Mycobacterium tuberculosis (strain ATCC 25618 / H37Rv)), …; in the data active = inhibition above about 27%;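 also: 0% = vehicle and 100% = reference inhibitor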
# Target sequence (P9WQA3 whole entry, looked up): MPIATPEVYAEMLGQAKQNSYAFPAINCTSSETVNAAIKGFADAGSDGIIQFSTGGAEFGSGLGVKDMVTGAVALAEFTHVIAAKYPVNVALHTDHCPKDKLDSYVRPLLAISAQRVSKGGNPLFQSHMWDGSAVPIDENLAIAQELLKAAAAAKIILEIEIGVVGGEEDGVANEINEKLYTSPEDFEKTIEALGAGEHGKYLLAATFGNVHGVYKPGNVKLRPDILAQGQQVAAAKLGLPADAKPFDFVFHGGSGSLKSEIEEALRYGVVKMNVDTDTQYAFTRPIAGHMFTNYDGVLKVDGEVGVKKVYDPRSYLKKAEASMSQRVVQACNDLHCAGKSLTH
# CCHF vOTU inh-1 – CCHFV vOTU protease inhibitors, primary screen, biochemical, Pep-AMC substrate, fluorescence; AID 651958, 2012; Crimean-Congo hemorrhagic fever virus L polyprotein viral ovarian tumor (vOTU) protease …; inhibition, % at 11.5 µM; 370,000 tested, 0.55% active; also: 0% = vehicle wells with enzyme and 100% = no enzyme wells
# MazF activator – activators of E. coli MazEF toxin-antitoxin RNase, primary screen, biochemical, fluorescence, uHTS; AID 504720, 2011; Endoribonuclease toxin MazF (Escherichia coli (strain K12)), P0AE70; activation, % at 20 µM; 350,000 tested, 0.32% active; FAM/BHQ RNA-DNA oligo cleavage fluorescence, 5 h; in the data active = activation above about 50%
# Target sequence (P0AE70 whole entry, looked up): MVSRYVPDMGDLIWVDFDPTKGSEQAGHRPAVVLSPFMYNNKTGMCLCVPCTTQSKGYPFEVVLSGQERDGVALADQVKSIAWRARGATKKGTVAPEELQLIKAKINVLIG
# GDH-TPI inh – GDH-TPI coupling enzyme inhibitors, primary screen, artefact control for M. tuberculosis FBA inhibitor project, biochemical, absorbance, full deck; GDH-TPI coupled enzyme counterscreen, NADH absorbance; inhibition, % at 4.8 µM; 360,000 tested, 1.2% active;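 also: 0% = DMSO wells and 100% = wells lacking the enzyme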
# Mtb bLac sens – beta-lactam sensitization of Mtb H37Rv, H37Rv; M. tuberculosis H37Rv growth with meropenem, percent inhibition; inhibition, % at 25 µM; 330,000 tested, 0.27% active; AID 434955, 2010; call rule not given here;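 also: growth measured after seven days incubation then overnight dye step; 0% = bacteria only wells and 100% = bacteria with antibiotic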
# CCHF vOTU inh-2 – CCHFV vOTU protease inhibitors, confirmation, biochemical, Pep-AMC substrate, fluorescence; shares compounds with CCHF vOTU inh-1; Recombinant CCHFV vOTU; inhibition, % at 11.5 µM; 1,900 tested, 17% active; AID 686976, 2013
# The depositor's hits bear a star; ? = inconclusive; · = no result given. Hits are enriched below; roughly 4% of the tested compounds scored in any of these assays. Rule as the data show it, unless noted: active = inhibition above about 30%; inactive = the rest.
SMILES,FBA Mtb inh,CCHF vOTU inh-1,MazF activator,GDH-TPI inh,Mtb bLac sens,CCHF vOTU inh-2
O=C1C2=C(c3ccccc31)[N+](=O)[C@@H]1CCCC[C@@H]1N2[O-],2,74*,3,16,-4,27
COCCn1c(SCC(=O)NN2C(=O)NC(C)(c3ccccc3)C2=O)nnc1-c1ccncc1 (stereo not given),-1,35*,1,-4,1,-21
Cc1sc2nc(-c3ccncc3)[nH]c(=O)c2c1-c1ccccc1,·,·,·,·,12,·
CN(CC(=O)Nc1ccccc1Cl)C(=O)C1CCN(S(=O)(=O)c2ccc3c(c2)OCCO3)CC1,-1,17,-3,-3,2,·
Cc1cc(NS(=O)(=O)c2ccc(NC(=O)COc3c(C)cc(Br)cc3C)cc2)no1,2,31*,1,16,3,-11
CCOc1cc(/C=C2/C(=O)N(c3ccccc3)N=C2C)ccc1OC(=O)c1ccco1,-1,68*,1,2,90,-2
O=C(NCc1ccccc1)c1ccc2nc(-c3ccco3)c(-c3ccco3)nc2c1,-1,49*,6,7,2,-1
CCC(=O)NC1=C(Cl)C(=O)C(NC(=O)CC)=C(Cl)C1=O,-1,97*,-6,13,·,9
N#Cc1c(-c2cccs2)nc(SCC(=O)c2cccs2)[nH]c1=O,1,31*,-4,12,-9,-3
CC(C)C1S/C(=N/N=C/c2cccs2)NC1=O (stereo not given),-2,35*,3,21,45,-8
Cc1ccc(NC2=C(N3CCCCC3)C(=O)c3ccccc3C2=O)cc1,-3,96*,1,9,1,85*
Cc1ccc(NC(=O)Cc2ccc(Cl)c(Cl)c2)cc1S(=O)(=O)N(C)C,0,30*,8,-4,19,-9
CCCCCCCCN1C(=O)[C@@H](CC(=O)NCc2cccc(C(F)(F)F)c2)C[C@@]2(C(=O)OC)C1=C[C@H](COCc1ccccc1)O[C@@H]2C,·,32*,·,·,·,23
O=C(Nc1cccc(Cl)c1)Nc1ccnc(-c2cccnc2)n1,-2,32*,-24,2,12,-20
O=c1c2ccccc2n(Cc2ccno2)n1[C@@H](Cc1ccccc1)Cn1cc(C2CCCC2)nn1,·,-5,·,·,·,·
O=C(NCC1COCCO1)C1CCN(S(=O)(=O)c2cccc3ccccc23)CC1 (stereo not given),·,-2,·,·,·,·
NC(=O)/C(N=Nc1ccccc1)=N/Nc1ccccc1,-5,20,4,5,73,·
CCOc1ccc(/C(O)=C2\C(=O)C(=O)N(CCN(C)C)C2c2cccc(OC)c2OC)cc1Cl (stereo not given),-2,30*,-1,4,3,-9
CCOC(=O)[C@@]12CCCC=C1N(CCc1ccc(Cl)cc1)C(=O)[C@H]2CC(=O)NCc1ccccc1,·,12,·,·,·,·
CN1CCN(Cc2cn3cccnc3n2)CC1,4,3,0,3,-2,·
CCSc1nc(=S)cc(C)[nH]1,0,31*,0,-3,7,-25
COc1cc(C=NNc2ccccc2)ccc1OC(=O)c1ccccc1,3,3,-6,19,·,·
O=C(NC(=S)Nc1ccccc1N1CCCC1)c1ccc(F)cc1,2,32*,3,11,-1,33*
Cn1c(/C=C/c2ccccc2)nc2ccccc2c1=O,5,-7,2,22,-2,·
O=C(/C=C(\Nc1cccc(F)c1)c1ccccc1)c1ccccc1,·,3,·,·,·,·
SMILES,FBA Mtb inh,CCHF vOTU inh-1,MazF activator,GDH-TPI inh,Mtb bLac sens,CCHF vOTU inh-2
C=CS(=O)(=O)N(Cc1nnn(Cc2ccccc2)c1Br)[C@@H](CC(C)C)C(=O)OC,·,12,·,·,·,·
Cc1ccc(S(=O)(=O)N2CCN(C(=O)c3cccn3C)CC2)cc1,·,-8,·,·,·,·
COC(=O)CSc1nnc(-c2ccc(NS(=O)(=O)c3ccc(C)c(C)c3)cc2)o1,·,6,·,·,·,·
O=C(NCc1nnc(SCc2ccc(F)cc2)n1-c1ccc(F)cc1)C12CC3CC(CC(C3)C1)C2,-2,34*,-2,-6,70,-9
Cc1ccc(C)c(S(=O)(=O)/N=C2\C=C(NS(=O)(=O)c3ccccc3)C(=O)c3ccccc32)c1,-7,30*,-2,15,1,25
Cc1ccc([C@H]2C(C(=O)O)=CC[C@@H](c3ccc(C(C)C)cc3)N2S(=O)(=O)c2ccc(C)cc2)cc1,3,38*,3,19,0,19
O=C(c1ccc2c3n(nc2c1)-c1ccccc1CO3)N1CCCCC1,2,5,2,10,28,·
COc1ccc(/C=N/n2c(C)nc3ccccc3c2=O)cc1OC,0,-4,0,7,0,·
S=C(Nc1ccc2nsnc2c1)N1CCCCC1,1,96*,-3,14,2,-15
Cc1ccc(NC(=O)N2CCN(c3ncccc3C(F)(F)F)CC2)cc1,1,-5,-10,13,5,·
O=c1cc(Nc2ccc3c(c2)OCCO3)[nH]c(=O)n1C1CCCCC1,0,3,-2,10,1,·
O=C(COc1ccccc1)Nc1cccc(-c2nn[nH]n2)c1,0,-3,5,3,-9,·
COc1ccc(CCNC(=O)c2cc3c(=O)n4ccccc4nc3n(CCCN3CCOCC3)c2=N)cc1OC,3,11,18,9,49,·
COc1cc(C2Nc3cccc4cccc(c34)N2)ccc1O,-3,41*,11,14,-1,24
Cc1ccc2[nH]c(=O)c3cc(C(=O)NCCC(C)C)sc3c2c1,15,4,-27,-3,5,·
O=S(=O)(Nc1c(S(=O)(=O)c2ccccc2)c2nc3ccccc3nc2n1C1CCCCC1)c1ccccc1,4,94*,4,9,-2,64*
O=C1CC2c3cc(Br)ccc3CCN2C(=O)CN1Cc1ccccc1 (stereo not given),·,-5,·,·,·,·
CSc1ncccc1C(=O)OCC(=O)N1CC2(C)CC1CC(C)(C)C2 (stereo not given),-1,-8,4,1,4,·
COc1cc(/C=N/N=C2/NC(=O)C(CC(=O)O)S2)ccc1OCc1cccc(Cl)c1 (stereo not given),-2,9,-2,25,72,·
O=[N+]([O-])c1cc(Cl)cc(/C=N/NC(=S)Nc2ccc(S(=O)(=O)N3CCOCC3)cc2)c1O,-10,39*,6,20,40,3
O=C1N=C(N2CCCCC2)S/C1=C\c1ccncc1,-4,-12,4,26,24,·
COc1ccc(S(N)(=O)=O)cc1C(=O)OCC(=O)N1CCCC(C)C1 (stereo not given),0,30*,2,2,-5,-17
C=CCc1cccc(C=Nc2ccc(Br)cc2)c1O,1,2,6,7,-3,·
